Values without a mark were called inactive.
What was measured:
Assay in all cases: log2 ratio of Biotin-Ahx-Ub-VS probe labelling (compound/DMSO); higher = less target engagement, active = hit call of the paper (q ≤ 0.05, log2 ratio ≤ -1)
Settings in all cases: treatment time: 3 h
[1] = compound: ClCC(=O)NC1CCCc2ccccc12
How it was run: (§1)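 DUBs in HEK293T lysate were labelled with Biotin-Ahx-Ub-VS (0.5 µM final, 1 h) after a 3 h treatment with compound at 50 or 200 µM or with DMSO, done in triplicate on 495 µg of lysate per sample. NeutrAvidin-enriched proteins were digested with LysC and trypsin and run by diaPASEF LC-MS/MS. Median-normalised label-free quantities gave average base-two log ratios of compound to DMSO by unpaired t-test, restricted to proteins with at least 2 unique peptides.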

[2] = compound: ClCC(=O)NC1CCOc2ccc(Cl)cc12
How it was run: as §1

[3] = compound: ClCC(=O)NC1CCSc2ccccc12
How it was run: as §1

[4] = compound: ClCC(=O)N[C@H]1CCCc2ccccc12
How it was run: as §1

[5] = compound: Fc1ccc(N2CCN(c3nc4c(CN(C(CCl)=O)CC4)cn3)CC2)cc1.Cl.Cl
How it was run: as §1

Sequence of UniProt Q5T2D3 (Q5T2D3 whole entry): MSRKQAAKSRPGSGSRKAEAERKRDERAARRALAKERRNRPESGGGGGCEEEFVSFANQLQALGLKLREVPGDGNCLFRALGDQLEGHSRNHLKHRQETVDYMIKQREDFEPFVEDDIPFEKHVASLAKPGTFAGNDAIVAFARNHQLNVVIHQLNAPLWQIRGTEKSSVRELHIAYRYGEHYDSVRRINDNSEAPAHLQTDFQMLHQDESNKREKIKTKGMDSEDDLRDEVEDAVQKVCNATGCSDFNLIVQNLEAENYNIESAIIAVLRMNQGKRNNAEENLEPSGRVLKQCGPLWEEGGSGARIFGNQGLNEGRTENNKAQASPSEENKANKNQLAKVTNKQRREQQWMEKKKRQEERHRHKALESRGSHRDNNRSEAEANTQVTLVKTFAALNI
Sequence of UniProt Q9P275 (Q9P275 whole entry): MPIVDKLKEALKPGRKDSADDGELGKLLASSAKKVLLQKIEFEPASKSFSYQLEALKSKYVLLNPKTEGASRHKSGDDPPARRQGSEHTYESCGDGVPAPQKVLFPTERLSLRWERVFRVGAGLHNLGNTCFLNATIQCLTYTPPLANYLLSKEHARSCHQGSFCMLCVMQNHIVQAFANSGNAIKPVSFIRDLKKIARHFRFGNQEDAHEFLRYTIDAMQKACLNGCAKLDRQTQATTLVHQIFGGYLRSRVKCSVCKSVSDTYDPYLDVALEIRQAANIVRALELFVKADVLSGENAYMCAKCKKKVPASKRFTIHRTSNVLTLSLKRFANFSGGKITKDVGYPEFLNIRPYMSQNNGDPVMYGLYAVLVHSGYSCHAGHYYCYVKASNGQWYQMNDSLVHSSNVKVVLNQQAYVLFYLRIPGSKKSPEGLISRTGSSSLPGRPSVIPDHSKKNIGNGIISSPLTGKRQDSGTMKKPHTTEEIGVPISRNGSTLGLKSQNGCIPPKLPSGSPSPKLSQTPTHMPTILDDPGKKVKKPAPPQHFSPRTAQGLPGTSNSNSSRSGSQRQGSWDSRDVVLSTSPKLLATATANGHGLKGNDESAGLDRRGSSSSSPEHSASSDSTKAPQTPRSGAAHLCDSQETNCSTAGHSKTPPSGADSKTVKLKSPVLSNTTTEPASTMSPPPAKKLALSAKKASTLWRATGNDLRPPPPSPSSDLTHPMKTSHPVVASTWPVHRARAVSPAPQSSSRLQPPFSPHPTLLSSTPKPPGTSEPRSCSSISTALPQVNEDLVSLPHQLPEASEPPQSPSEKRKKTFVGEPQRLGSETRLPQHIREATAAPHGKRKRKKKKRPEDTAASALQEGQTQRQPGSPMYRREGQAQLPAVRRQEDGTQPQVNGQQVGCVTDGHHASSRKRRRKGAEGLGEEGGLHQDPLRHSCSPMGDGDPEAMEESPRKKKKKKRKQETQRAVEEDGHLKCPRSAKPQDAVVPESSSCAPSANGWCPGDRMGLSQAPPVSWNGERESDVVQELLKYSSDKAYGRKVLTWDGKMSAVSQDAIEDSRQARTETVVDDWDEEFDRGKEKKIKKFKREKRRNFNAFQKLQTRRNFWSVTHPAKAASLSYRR
Sequence of UniProt Q92560 (Q92560 whole entry): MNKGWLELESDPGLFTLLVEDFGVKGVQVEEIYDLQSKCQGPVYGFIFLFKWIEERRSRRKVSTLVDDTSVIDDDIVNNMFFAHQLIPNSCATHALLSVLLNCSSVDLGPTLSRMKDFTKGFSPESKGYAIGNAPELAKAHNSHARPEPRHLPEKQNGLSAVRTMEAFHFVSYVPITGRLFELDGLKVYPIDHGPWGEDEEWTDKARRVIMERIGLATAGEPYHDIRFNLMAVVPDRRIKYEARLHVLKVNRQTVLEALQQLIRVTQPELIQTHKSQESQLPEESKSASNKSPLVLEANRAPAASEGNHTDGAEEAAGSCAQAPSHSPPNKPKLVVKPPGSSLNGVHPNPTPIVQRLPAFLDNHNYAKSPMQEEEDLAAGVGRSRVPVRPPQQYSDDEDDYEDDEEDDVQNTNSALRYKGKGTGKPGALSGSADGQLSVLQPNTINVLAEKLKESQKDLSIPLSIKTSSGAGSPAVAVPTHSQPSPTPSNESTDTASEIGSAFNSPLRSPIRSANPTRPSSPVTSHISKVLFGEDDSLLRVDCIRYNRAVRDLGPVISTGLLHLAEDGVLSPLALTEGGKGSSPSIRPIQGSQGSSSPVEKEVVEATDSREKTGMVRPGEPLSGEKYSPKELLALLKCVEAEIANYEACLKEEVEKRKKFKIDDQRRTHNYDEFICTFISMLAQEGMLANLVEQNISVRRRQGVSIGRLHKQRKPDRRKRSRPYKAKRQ
Sequence of UniProt Q93008 (Q93008 whole entry): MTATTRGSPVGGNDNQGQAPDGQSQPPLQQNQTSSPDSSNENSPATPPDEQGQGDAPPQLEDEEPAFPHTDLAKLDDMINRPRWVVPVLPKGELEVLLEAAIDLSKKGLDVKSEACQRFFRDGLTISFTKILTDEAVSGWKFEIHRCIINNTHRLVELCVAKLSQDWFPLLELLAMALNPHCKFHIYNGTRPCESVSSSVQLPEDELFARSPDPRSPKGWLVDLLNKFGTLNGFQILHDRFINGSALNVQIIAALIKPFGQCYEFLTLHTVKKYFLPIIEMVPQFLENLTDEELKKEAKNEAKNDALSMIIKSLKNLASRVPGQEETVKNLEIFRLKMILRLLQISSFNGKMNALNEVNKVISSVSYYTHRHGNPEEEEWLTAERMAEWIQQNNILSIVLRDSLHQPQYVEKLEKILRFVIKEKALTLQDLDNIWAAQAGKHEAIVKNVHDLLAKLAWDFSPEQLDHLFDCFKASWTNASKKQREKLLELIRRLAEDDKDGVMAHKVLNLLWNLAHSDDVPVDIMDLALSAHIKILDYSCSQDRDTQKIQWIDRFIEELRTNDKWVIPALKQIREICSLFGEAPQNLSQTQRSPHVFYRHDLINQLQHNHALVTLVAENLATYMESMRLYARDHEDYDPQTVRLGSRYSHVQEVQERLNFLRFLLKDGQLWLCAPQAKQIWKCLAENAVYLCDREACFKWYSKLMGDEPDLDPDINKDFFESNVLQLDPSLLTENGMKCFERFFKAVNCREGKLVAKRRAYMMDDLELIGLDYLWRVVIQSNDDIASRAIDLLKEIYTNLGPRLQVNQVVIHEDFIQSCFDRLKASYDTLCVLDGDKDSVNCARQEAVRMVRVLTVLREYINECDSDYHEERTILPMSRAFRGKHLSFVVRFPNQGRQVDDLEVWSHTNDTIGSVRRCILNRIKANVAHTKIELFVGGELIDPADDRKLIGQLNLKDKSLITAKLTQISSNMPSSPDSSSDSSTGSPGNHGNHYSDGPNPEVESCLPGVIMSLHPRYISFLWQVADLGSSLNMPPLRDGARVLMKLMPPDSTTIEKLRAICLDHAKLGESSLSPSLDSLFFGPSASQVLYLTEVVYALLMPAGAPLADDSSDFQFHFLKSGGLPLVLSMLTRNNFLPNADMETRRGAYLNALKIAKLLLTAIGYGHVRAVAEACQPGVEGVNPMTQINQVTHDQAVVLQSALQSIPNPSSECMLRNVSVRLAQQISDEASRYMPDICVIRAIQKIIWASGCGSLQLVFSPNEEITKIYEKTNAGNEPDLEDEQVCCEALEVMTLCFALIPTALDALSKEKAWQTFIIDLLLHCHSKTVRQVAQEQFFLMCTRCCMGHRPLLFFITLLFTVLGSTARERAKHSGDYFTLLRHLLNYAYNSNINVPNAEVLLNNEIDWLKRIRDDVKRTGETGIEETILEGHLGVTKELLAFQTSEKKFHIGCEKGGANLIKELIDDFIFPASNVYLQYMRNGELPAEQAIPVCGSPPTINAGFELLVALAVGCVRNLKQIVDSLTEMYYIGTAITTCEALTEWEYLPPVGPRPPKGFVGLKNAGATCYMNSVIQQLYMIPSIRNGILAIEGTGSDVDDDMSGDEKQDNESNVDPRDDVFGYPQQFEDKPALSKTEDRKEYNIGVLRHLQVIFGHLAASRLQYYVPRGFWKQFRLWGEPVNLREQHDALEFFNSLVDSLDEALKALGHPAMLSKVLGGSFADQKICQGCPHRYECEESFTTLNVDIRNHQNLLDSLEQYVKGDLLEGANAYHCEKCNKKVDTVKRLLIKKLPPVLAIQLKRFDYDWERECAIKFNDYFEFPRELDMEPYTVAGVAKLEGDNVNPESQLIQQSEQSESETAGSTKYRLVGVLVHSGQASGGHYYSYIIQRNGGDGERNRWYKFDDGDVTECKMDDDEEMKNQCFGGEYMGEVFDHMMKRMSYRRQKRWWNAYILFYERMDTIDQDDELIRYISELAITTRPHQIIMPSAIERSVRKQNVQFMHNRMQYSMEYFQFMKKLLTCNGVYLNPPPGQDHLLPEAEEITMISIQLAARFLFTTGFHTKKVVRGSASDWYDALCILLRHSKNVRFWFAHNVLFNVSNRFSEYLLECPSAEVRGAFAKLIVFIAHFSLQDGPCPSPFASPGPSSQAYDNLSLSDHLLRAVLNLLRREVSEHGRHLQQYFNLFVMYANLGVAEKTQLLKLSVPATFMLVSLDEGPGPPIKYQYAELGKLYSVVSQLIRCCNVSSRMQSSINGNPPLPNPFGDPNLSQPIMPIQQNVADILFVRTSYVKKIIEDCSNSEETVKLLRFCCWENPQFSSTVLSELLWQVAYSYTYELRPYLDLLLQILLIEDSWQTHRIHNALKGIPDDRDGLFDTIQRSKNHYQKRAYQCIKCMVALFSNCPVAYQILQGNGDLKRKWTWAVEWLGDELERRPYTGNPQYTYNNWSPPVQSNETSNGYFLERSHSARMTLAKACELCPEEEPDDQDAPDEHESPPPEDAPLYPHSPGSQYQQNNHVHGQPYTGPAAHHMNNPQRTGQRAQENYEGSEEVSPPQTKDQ

Row | Target | log2 ratio of Biotin-Ahx-Ub-VS probe labelling ([1]; compound concentration: 50uM) | log2 ratio of Biotin-Ahx-Ub-VS probe labelling ([1]; compound concentration: 200uM) | log2 ratio of Biotin-Ahx-Ub-VS probe labelling ([2]; compound concentration: 50uM) | log2 ratio of Biotin-Ahx-Ub-VS probe labelling ([2]; compound concentration: 200uM) | log2 ratio of Biotin-Ahx-Ub-VS probe labelling ([3]; compound concentration: 50uM) | log2 ratio of Biotin-Ahx-Ub-VS probe labelling ([3]; compound concentration: 200uM) | log2 ratio of Biotin-Ahx-Ub-VS probe labelling ([4]; compound concentration: 50uM) | log2 ratio of Biotin-Ahx-Ub-VS probe labelling ([4]; compound concentration: 200uM) | log2 ratio of Biotin-Ahx-Ub-VS probe labelling ([5]; compound concentration: 50uM) | log2 ratio of Biotin-Ahx-Ub-VS probe labelling ([5]; compound concentration: 200uM)
1 | EIF3H (UniProt O15372) | -0.0316 | -0.379 | -0.141 | -0.0932 | -0.0985 | -0.00068 | -0.109 | 0.0728 | 0.0328 | -0.126
2 | BAP1 (UniProt Q92560) | -0.474 | -1.23 (active) | -1.05 (active) | -2.38 (active) | -0.619 | -2.44 (active) | -0.684 | -1.69 (active) | -0.262 | -1.91 (active)
3 | USP8 (UniProt P40818) | -0.193 | -0.0275 | -0.286 | -0.268 | 0.0453 | -0.166 | -0.0844 | -0.245 | -0.136 | -0.61
4 | USP19 (UniProt O94966) | -0.205 | -0.219 | -0.252 | -0.38 | -0.00658 | -0.393 | -0.0565 | -0.411 | -1.25 (active) | -3.86 (active)
5 | USP48 (UniProt Q86UV5) | 0.13 | 0.0439 | -0.0252 | -0.167 | 0.207 | -0.0233 | -0.00252 | -0.144 | -0.0747 | -0.125
6 | USP36 (UniProt Q9P275) | 0.0611 | 0.171 | -0.00761 | -0.088 | 0.158 | 0.1 | -0.0619 | -0.0962 | -0.181 | -0.183
7 | USP22 (UniProt Q9UPT9) | -0.085 | -0.0777 | -0.0691 | -0.277 | 0.136 | -0.123 | 0.101 | -0.302 | -0.16 | -0.168
8 | UniProt Q5T2D3 | -0.177 | 0.0818 | -0.361 | -0.177 | -0.0329 | -0.156 | -0.0344 | -0.199 | -0.00755 | -0.416
9 | USP9X (UniProt Q93008) | -0.0287 | -0.0252 | -0.131 | -0.237 | 0.0883 | -0.151 | 0.0465 | -0.214 | -0.231 | -1.53 (active)
10 | COPS5 (UniProt Q92905) | -0.103 | 0.0648 | -0.403 | -0.0328 | -0.0481 | 0.169 | -0.289 | -0.229 | -0.304 | 0.0806
11 | UniProt P51784 | 0.0554 | 0.032 | -0.0759 | -0.235 | 0.214 | -0.104 | 0.124 | -0.322 | 0.0256 | -1.01 (active)
12 | USP54 (UniProt Q70EL1) | -0.548 | 0.0905 | 0.326 | 0.176 | 0.0467 | 0.0947 | -1.58 (active) | -0.206 | -0.663 | 0.547
13 | USP12 (UniProt O75317) | -0.289 | -0.199 | -0.354 | -0.202 | -0.191 | -0.363 | -0.253 | -0.148 | -0.289 | -1.16 (active)
